Laboratory results as given in the supplement of paper PMC10646978.
± gives the standard deviation.

Experiments:
Settings in all cases: modulator concentration 10 µM
[1] = tested on: RAW-Dual (murine macrophage reporter line); assay: NF-kB reporter (SEAP) activity fold change vs agonist alone; higher = enhanced NF-kB activity
Outline: (§1)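 In 384-well plates holding 50 000 RAW-Dual murine macrophage reporter cells per well, compound at 10 μM final was pre-incubated for 1 hour at 37 °C, after which a PRR agonist was added overnight. Supernatant SEAP read with QUANTI-Blue at 620 nm absorbance reported NF-κB, and Lucia luciferase read with QUANTI-Luc luminescence reported IRF. Fold change values come from dividing each reporter signal by the mean of agonist-only control wells on the same plate, averaged over replicate plates with propagated errors.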

[2] = tested on: RAW-Dual (murine macrophage reporter line); assay: IRF reporter (Lucia luciferase) activity fold change vs agonist alone; higher = enhanced IRF activity
Outline: as §1

[3] = tested on: RAW-Dual (murine macrophage reporter line); assay: viability score (confluency relative to resting cells, overnight) (fraction); higher = more viable, active = viable (0.7 or more)
Outline: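 RAW-Dual macrophages in 384-well plates were exposed overnight to compound at 10 μM final. Confluency was imaged with IncuCyte, and two confluency masks were generated with IncuCyte software over all imaged wells. The viability score is confluency expressed relative to resting cells. Compounds were called viable if both masks exceeded 70% of resting cells.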

[4] = agonist: CpG ODN 1826 0.5 ug/mL

SMILES	NF-kB reporter [1, 4]	NF-kB reporter ([1]; agonist: LPS 0.1 ug/mL)	NF-kB reporter ([1]; agonist: MPLA […])	IRF reporter ([2]; agonist: 3'3'-cGAMP 10 ug/mL)	IRF reporter ([2]; agonist: LPS 0.1 ug/mL)	IRF reporter ([2]; agonist: MPLA […])	viability score [3]
Cc1cn2c(nc1=O)OC1C(O)C(CO)OC12 (configuration not stated)	1.01 ± 0.08	1.02 ± 0.075	0.953 ± 0.091	1.02 ± 0.048	1.29 ± 0.2	1.44 ± 0.4	1.03 (active)
O=C(Nc1ncc(S(=O)(=O)c2ccc([N+](=O)[O-])cc2)s1)c1cccs1	1.06 ± 0.11	1.09 ± 0.06	0.914 ± 0.06	0.987 ± 0.03	1.49 ± 0.27	1.18 ± 0.21	1.01 (active)
CCCOc1ccc(C=CC(=O)Nc2ccc(S(=O)(=O)Nc3ncccn3)cc2)cc1OC	0.938 ± 0.077	1.03 ± 0.06	0.963 ± 0.092	0.982 ± 0.035	1.27 ± 0.18	1.11 ± 0.23	1.01 (active)
CCOC(=O)C1=C(C)NC(C)=C(C(=O)OCC)C1c1ccccc1/C=C/C(=O)OC(C)(C)C	1.04 ± 0.15	1.14 ± 0.3	1.14 ± 0.26	0.586 ± 0.032	1.39 ± 0.29	1.15 ± 0.086	0.965 (active)
O=C(NCCc1nc(C2CC2)cc(C(F)(F)F)n1)c1c(F)cccc1Cl	1.01 ± 0.079	1.11 ± 0.087	0.943 ± 0.11	1.01 ± 0.053	1.13 ± 0.086	1.07 ± 0.12	1 (active)
CCCC1=NN(c2ccc([N+](=O)[O-])cc2)C(=O)C1=CNC1CC1	0.833 ± 0.066	1.15 ± 0.065	0.934 ± 0.056	0.999 ± 0.043	1.49 ± 0.12	1.18 ± 0.2	1.01 (active)
COc1ccc(CCNC2CC(=O)N(C)C2=O)cc1OC (configuration not stated)	1.08 ± 0.061	1.03 ± 0.11	0.994 ± 0.046	0.944 ± 0.07	0.998 ± 0.091	0.895 ± 0.15	0.997 (active)
NCC(O)CNCCc1ccccc1 (configuration not stated)	0.782 ± 0.067	1.02 ± 0.13	1.22 ± 0.069	0.575 ± 0.021	1.12 ± 0.12	1.02 ± 0.093	1 (active)
COc1ccc(C(O)CN2CCN(c3cccc(C)c3C)CC2)cc1OC (configuration not stated)	0.724 ± 0.18	0.928 ± 0.095	0.95 ± 0.06	0.956 ± 0.054	0.873 ± 0.16	1.04 ± 0.12	0.997 (active)
COC(=O)C1=C(C)NC(C)=C(C(=O)OCC(C)C)C1c1ccccc1[N+](=O)[O-] (configuration not stated)	0.884 ± 0.092	0.81 ± 0.05	0.748 ± 0.075	0.371 ± 0.017	0.783 ± 0.066	0.562 ± 0.052	0.923 (active)
COc1ccc(CN(CCN(C)C)c2ccccn2)cc1.O=C(O)/C=C\C(=O)O	0.568 ± 0.15	1 ± 0.053	1.01 ± 0.094	0.834 ± 0.073	0.773 ± 0.13	0.78 ± 0.087	0.946 (active)
OCC(O)CN1CCN(c2ccccc2)CC1 (configuration not stated)	1.06 ± 0.091	1.03 ± 0.12	1.02 ± 0.039	1.03 ± 0.064	0.991 ± 0.11	0.982 ± 0.17	0.996 (active)
COc1ccc(C(=O)C=Cc2cc(OC)c(OC)c(OC)c2)c(O)c1	1.63 ± 0.13	0.199 ± 0.018	0.273 ± 0.026	0.148 ± 0.014	0.0569 ± 0.019	0.0398 ± 0.015	0.794 (active)
CCOC(N)=O	0.962 ± 0.13	1.09 ± 0.24	0.948 ± 0.068	0.927 ± 0.057	1.32 ± 0.28	1.02 ± 0.14	1.01 (active)
COc1ccc(-c2nc(CNC(=O)C3CCN(c4cc(C5CC5)ncn4)CC3)cs2)cc1	0.957 ± 0.066	1.4 ± 0.11	1.16 ± 0.05	1.05 ± 0.062	1.24 ± 0.14	1.29 ± 0.25	1 (active)
CC1(C)CC(=O)C2=C(C1)OC(N)=C(C#N)C2C1CC=CCC1 (configuration not stated)	1.02 ± 0.061	1.08 ± 0.099	1.11 ± 0.068	1.23 ± 0.041	1.29 ± 0.18	1.14 ± 0.12	0.9 (active)
COCCOC(=O)C1=C(C)NC(C)=C(C(=O)OCC=Cc2ccccc2)C1c1cccc([N+](=O)[O-])c1 (configuration not stated)	0.586 ± 0.052	0.539 ± 0.074	1.07 ± 0.068	0.548 ± 0.035	1.06 ± 0.035	2.1 ± 0.43	0.989 (active)
Cl.NC12CC3CC(CC(C3)C1)C2	1.44 ± 0.2	1.21 ± 0.38	1.04 ± 0.062	0.909 ± 0.033	1.44 ± 0.24	1.12 ± 0.096	0.983 (active)
COCCN(CCOC)C(=O)Cc1csc2nc(-c3ccc(F)cc3)cn12	1.1 ± 0.27	0.966 ± 0.084	0.949 ± 0.067	0.947 ± 0.064	1.09 ± 0.15	1.31 ± 0.24	0.653 (inactive)
O=C(NN=Cc1ccccc1C(F)(F)F)c1ccc(=O)[nH]n1	0.764 ± 0.062	0.877 ± 0.052	1.08 ± 0.098	0.964 ± 0.052	1.23 ± 0.08	1.28 ± 0.12	0.999 (active)
CCn1nnc2c(NCCc3c[nH]c4ccccc34)ncnc21	0.961 ± 0.042	1.09 ± 0.1	1.09 ± 0.058	0.768 ± 0.043	1.05 ± 0.15	1.11 ± 0.32	0.958 (active)
CC(C)(C)C1(O)CC(C(F)(F)F)=NN1C(=O)c1ccc([N+](=O)[O-])cc1 (configuration not stated)	0.644 ± 0.056	0.79 ± 0.095	1.01 ± 0.035	1.38 ± 0.13	1.13 ± 0.14	1.66 ± 0.33	0.941 (active)
CCN1CC(CCN2CCOCC2)C(c2ccccc2)(c2ccccc2)C1=O (configuration not stated)	1.18 ± 0.32	1.04 ± 0.072	1.05 ± 0.067	0.874 ± 0.03	1.28 ± 0.14	1.29 ± 0.24	1.01 (active)
COc1c(C)cnc(Cn2cccc(-c3nc(C)no3)c2=O)c1C	0.826 ± 0.2	0.937 ± 0.092	0.967 ± 0.061	0.95 ± 0.033	0.995 ± 0.18	1.1 ± 0.22	0.997 (active)
CC(C)(O)CNc1nc(Nc2ccnc(C(F)(F)F)c2)nc(-c2cccc(C(F)(F)F)n2)n1	1.13 ± 0.37	1.19 ± 0.079	1.12 ± 0.087	1.01 ± 0.053	1.3 ± 0.19	1.54 ± 0.15	0.999 (active)
CC(C)(C)c1ccc(C(=O)CCCN2CCC(OC(c3ccccc3)c3ccccc3)CC2)cc1	0.99 ± 0.25	1.05 ± 0.081	1.02 ± 0.073	0.646 ± 0.024	1.18 ± 0.23	1.21 ± 0.13	1 (active)
